DNMT1 inh: human DNMT1 methyltransferase inhibitors, primary screen, biochemical, molecular beacon, fluorescence, HinP1I cleavage, uHTS. actives 0.83% (n = 360,000). AID 588458, 2011. DNA (cytosine-5)-methyltransferase 1 (Homo sapiens), P26358. inhibition (reported as % activation of signal), % at 10 µM; in the data active means inhibition above about 50%
rCAG binder: binders of r(CAG) RNA repeats, primary screen, biochemical, fluorescence; inhibition, % at 3 µM; r(CAG) RNA repeat, TO-PRO-1 dye displacement fluorescence; actives 1.3% (n = 370,000);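 active means inhibition above the plate cutoff, the mean of all test compounds on that plate plus 3 SD, cut at about 35% in these data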;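 further: higher means more dye released from RNA so lower well fluorescence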
MBD2 inh: inhibitors of MBD2 binding to methylated DNA, primary screen, biochemical, TR-FRET, DNA-binding domain, human; actives 0.31% (n = 370,000); inhibition, % at 4.4 µM; Methyl-CpG-binding domain protein 2 (Homo sapiens), Q9UBB5; MBD2 binding to methylated oligonucleotide; in the data active means inhibition above about 13%
PG9 Ab binder: binders of HIV-1 gp120 antibody PG9, primary screen, biochemical, TR-FRET; TR-FRET gp120-PG9 antibody binding; actives 0.43% (n = 360,000); HIV-1 gp120 / PG9 antibody interaction; inhibition, % at 6.7 µM; AID 624416, 2012; in the data active means inhibition above about 8.5%
UHRF1 binding: UHRF1 methylated DNA binding inhibitors, primary screen, counter-screen for MBD2 inhibitor project, biochemical, TR-FRET, human UHRF1, single concentration; actives 0.75% (n = 370,000); inhibition, % at 4.4 µM; AID 687016, 2013; UHRF1 binding to methylated oligo; E3 ubiquitin-protein ligase UHRF1 (Homo sapiens), Q96T88; in the data active means inhibition above about 21%;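 further: UHRF1 SRA domain binding a hemimethylated CpG hairpin DNA probe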
LEDGF integ inh: blockers of LEDGF/p75-dependent integrase strand transfer – biochemical, TR-FRET, high throughput, primary screen; inhibition, % at 3.7 µM; TR-FRET IN-LEDGF/p75 DNA integration, Eu/Cy5; actives 0.64% (n = 370,000);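 active means inhibition above the screen-wide mean plus 3 SD, cut at about 13% in these data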;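 further: signal is the Cy5 over europium emission ratio at 671 and 618 nm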
DNMT1 inh conf: DNMT1 methyltransferase inhibitor retest, confirmation, biochemical, molecular beacon, fluorescence, single concentration; shares compounds with DNMT1 inh; DNMT1 molecular beacon HinP1I cleavage; inhibition, % at 10 µM; actives 8% (n = 2,300); AID 602385, 2012;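 active means average inhibition of at least 30% in the single-concentration confirmation test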
DNMT1 interf: beacon fluorescence artifact counter-screen. actives 1% (n = 2,300). AID 602387. DNMT1 molecular beacon spectral interference counterscreen, fluorescence 485/520. activation (fluorescence interference), % at 10 µM. shares compounds with DNMT1 inh;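 active means activation of at least 30% at 10 µM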;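 further: DNMT1 catalytic domain with a HinP1I cleavage step and a FAM/dabcyl DNA beacon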
Each line names hits and unclear results; the compound was inactive in the other large screens (follow-up assays come after a bar, where shown). Hits are enriched below; roughly 3.5% of the tested compounds scored in any of these assays.

CCOc1cc(/C=N/Nc2ccccc2Cl)ccc1OCC(=O)O	DNMT1 inh 58 | DNMT1 inh conf inactive | DNMT1 interf inactive
C=CC[C@@H](CC(=O)N[C@H](CO)Cc1ccccc1)C(=O)N[C@@H](COC(=O)[C@@H](CC=C)CC(=O)OC(C)(C)C)Cc1ccccc1	none
CCOC(=O)/C=c1/s/c(=C/c2ccc3cc(OC)ccc3c2)c(=O)n1CC(=O)NCc1ccc2c(c1)OCO2	DNMT1 inh 54 | DNMT1 inh conf inactive | DNMT1 interf inactive
Cc1cnn(-c2cc(N/N=C/c3ccc(F)cc3)ncn2)c1	DNMT1 inh 60.4 | DNMT1 inh conf inactive | DNMT1 interf inactive
Cc1cc(NCCCN(C)C)n2c(nc3ccccc32)c1C#N	none
CCOC(=O)N1CCC(NC(=O)c2cn(-c3ccc(OC)cc3)c(=O)c3ccccc23)CC1	none
COc1ccc(OCc2nnc(SCC(=O)NC3CCCCC3)o2)cc1	none
COc1cccc2cc(C(=O)Nc3cc(Cl)ccc3N3CCOCC3)c(=O)oc12	DNMT1 inh 55 (no result: rCAG binder, MBD2 inh, PG9 Ab binder, UHRF1 binding, LEDGF integ inh) | DNMT1 inh conf inactive | DNMT1 interf inactive
C[C@H]1COc2cc(Br)ccc2S(=O)(=O)N1Cc1cn(Cc2ccccc2)nn1	none (no result: DNMT1 inh, PG9 Ab binder)
CCn1cc(CCCC(=O)NCc2ccc(OC)cc2)c2ccccc21	none
CCC1CCc2sc(C(=O)NNC(=O)c3ccncc3)cc2C1 (stereo not given)	DNMT1 inh 88.2 | DNMT1 inh conf inactive | DNMT1 interf inactive
O=C(O)c1cccc(NC(=S)NC(NC(=O)c2ccccc2[N+](=O)[O-])C(Cl)(Cl)Cl)c1 (stereo not given)	none
CC(=O)c1ccc(S(=O)(=O)Nc2cccc(-n3cnnn3)c2)cc1	DNMT1 inh 100, UHRF1 binding 40 | DNMT1 inh conf inactive | DNMT1 interf inactive
Cc1cccc(N2CC(C(=O)Nc3nnc(SCC(=O)Nc4nccs4)s3)CC2=O)c1 (stereo not given)	DNMT1 inh 53.2 | DNMT1 inh conf inactive | DNMT1 interf inactive
CC(=O)Nc1ccc(NC(=O)c2cc(=O)c3cc(C)cc(C)c3o2)cc1	none
Cc1ccc(CN2C(=O)CCC2C(=O)NCc2ccc3c(c2)OCO3)cc1 (stereo not given)	DNMT1 inh 91 | DNMT1 inh conf inactive | DNMT1 interf inactive
COc1ccc(C(=O)Nc2ccc(N3CCCC3)cc2)cc1	DNMT1 inh 86 | DNMT1 inh conf inactive | DNMT1 interf inactive
CCn1ccnc1CN(C)Cc1cn(-c2ccc(C)cc2)nc1-c1ccc(F)cc1	DNMT1 inh 60 | DNMT1 inh conf inactive | DNMT1 interf inactive
CCN(CC)c1ccc2cc(-c3nnc(-c4ccccc4)o3)c(=O)oc2c1	DNMT1 inh 102 | DNMT1 inh conf 88 | DNMT1 interf 134
N#CC(C(=O)Nc1ccc(Cl)c(Cl)c1)=C1Nc2ccccc2N1	DNMT1 inh 65 | DNMT1 inh conf inactive | DNMT1 interf inactive
Cc1cc(NS(=O)(=O)c2ccc(NC(=O)CSc3nnc(-c4cccnc4)n3-c3ccccc3)cc2)nc(C)n1	none (no result: DNMT1 inh, PG9 Ab binder)
COc1cc(CNCC(C)C)cc(Br)c1OCC(=O)Nc1ccccc1	DNMT1 inh 87.1 | DNMT1 inh conf inactive | DNMT1 interf inactive

From PubChem BioAssay
